Assay outcomes: PubChem, National Center for Advancing Translational Sciences (NCATS)
HTT aggregate: qHTS Multiplex Assay to Identify Dual Action Probes in a Cell Model of Huntington: Aggregate Formation (GFP); PC12 HttQ103-GFP aggregates, Acumen cytometry, 40 h; Potency, µM (series often up to 46.1 µM), for inactives: at the top dose activity change, negative = inhibition, usual class: inhibitors; 220,000 compounds, 1.1% hits; AID 1688, 2009; note: potency is the fitted concentration of half-maximal effect; % is set by controls: 0 for no effect and ±100 for the full control effect; nearly all actives have a fitted effect of over 60% in size
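Aggregate formation scored by laser-scanning cytometer (488 excitation, 500–530 emission) in lysed PC12 cells expressing Q103-GFP after 100 nM tebufenozide induction; library tested in dose series, with ATPLite reagent added in the multiplex.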
HTT cytoprotect: qHTS Multiplex Assay to Identify Dual Action Probes in a Cell Model of Huntington: Cytoprotection (ATP); PC12 HTT-Q103 induced, cytoprotection, ATP luminescence, 40 h; Potency, µM (highest dose often 56.4 µM), inactives show cytoprotection (ATP increase), actives largely listed as activators; 230,000 compounds, 0.14% hits; AID 1471, 2008; note: potency is the fitted concentration of half-maximal effect; % of control where 0% means no effect; nearly all actives have a fitted effect of over 45% in size
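Cells were plated at 1500 per well in phenol red-free DMEM with 5% equine and 5% calf serum. Tebufenozide (100 nM final) and compounds were added, then ATPlite reagent, and luminescence was read.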
AT treatment: qHTS Assay for Identifying a Potential Treatment of Ataxia-Telangiectasia; F2112 A-T fibroblasts, KAP-1 phosphorylation AlphaLISA; neocarzinostatin DNA damage 30 min before lysis; Potency, µM (top dose mostly 57.5 µM), inactives show at the highest dose activation, hits mostly activators; 320,000 compounds, 0.19% hits; note: potency is the fitted concentration of half-maximal effect; % of control where 0% means no effect; nearly all actives have a fitted effect of over 45% in size
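ATM-like activity read as KAP-1 phosphorylation via AlphaLISA donor/acceptor antibody pairs after lysis and 6 hr at 25C. Cells were ATM-null patient fibroblasts (F2112, hTERT), dosed 60 min, then exposed to the DSB inducer NCS for 30 min.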
NPSR antag: qHTS Assay for Antagonists of the Neuropeptide S Receptor: cAMP Signal Transduction. AID 1461, 2008. CHO-NPSR cells, cAMP TR-FRET, antagonist mode. Potency, µM (titrated, usually from 38.3 µM), for inactives: at the highest dose activity change, negative = inhibition, most hits filed as inhibitors. 220,000 compounds, 1% hits. Q6W5P4; note: potency is the fitted concentration of half-maximal effect; % is set by controls: 0 for no effect and ±100 for the full control effect; nearly all actives have a fitted effect of over 50% in size
Target sequence (Q6W5P4 whole entry, looked up): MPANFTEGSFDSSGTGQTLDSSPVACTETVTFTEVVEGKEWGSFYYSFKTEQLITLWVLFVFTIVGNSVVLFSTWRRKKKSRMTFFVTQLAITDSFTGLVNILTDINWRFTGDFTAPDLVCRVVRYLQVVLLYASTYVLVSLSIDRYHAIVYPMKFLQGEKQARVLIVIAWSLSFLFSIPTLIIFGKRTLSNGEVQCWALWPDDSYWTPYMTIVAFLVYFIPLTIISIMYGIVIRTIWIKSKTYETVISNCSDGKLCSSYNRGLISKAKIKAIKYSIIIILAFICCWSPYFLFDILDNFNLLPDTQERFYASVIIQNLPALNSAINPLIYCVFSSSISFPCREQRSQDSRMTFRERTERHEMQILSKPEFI
mIDH1 inhibitor: qHTS for Inhibitors of mutant isocitrate dehydrogenase 1 (IDH1): qHTS. Isocitrate dehydrogenase [NADP] cytoplasmic (Homo sapiens), O75874. 390,000 compounds, 0.093% hits. IDH1-R132H enzyme, NADPH consumption, diaphorase/resazurin fluorescence. Potency, µM (series often up to 76.6 µM), without a hit: at the highest dose activity change, negative = inhibition, usual class: inhibitors; note: potency is the fitted concentration of half-maximal effect; % is set by controls: 0 for no effect and ±100 for the full control effect; nearly all actives have a fitted effect of over 65% in size
Target sequence (O75874 whole entry R132H, stated change not applied): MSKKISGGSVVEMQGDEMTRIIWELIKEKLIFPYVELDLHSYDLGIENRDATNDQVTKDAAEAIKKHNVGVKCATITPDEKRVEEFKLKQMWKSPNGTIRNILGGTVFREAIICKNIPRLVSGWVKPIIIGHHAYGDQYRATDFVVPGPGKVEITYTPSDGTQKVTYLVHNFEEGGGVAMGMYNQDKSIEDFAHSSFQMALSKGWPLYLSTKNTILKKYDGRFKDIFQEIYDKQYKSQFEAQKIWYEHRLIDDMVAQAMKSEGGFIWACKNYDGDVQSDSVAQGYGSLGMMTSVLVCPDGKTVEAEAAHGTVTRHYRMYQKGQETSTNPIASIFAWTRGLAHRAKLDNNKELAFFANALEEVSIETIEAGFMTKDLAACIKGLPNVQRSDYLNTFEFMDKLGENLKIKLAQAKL
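IDH1-R132H (0.5 ug/mL) preincubated 30 min with compound, then NADPH (0.016 mM) and alpha-KG (2 mM) added; 80 min at RT, pH 7.5. Remaining NADPH coupled via diaphorase/resazurin to fluorescence (540/590 nm); concentration-response curves normalized to no-enzyme control.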
IDH1 autofl: qHTS for Inhibitors of mutant isocitrate dehydrogenase 1 (IDH1): Cherrypicks Autofluorescence Interference | shares compounds with mIDH1 inhibitor | Resorufin detection reagent fluorescence interference, cell-free | inhibition of signal, % at 51.2 µM | 750 tested, under 10 active | AID 623980, 2012;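 note: 0% = wells with normal resorufin and full inhibition = wells lacking resorufin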
WT IDH1 inh: qHTS for Inhibitors of mutant isocitrate dehydrogenase 1 (IDH1): Cherrypicks in WT IDH1; shares compounds with mIDH1 inhibitor; WT IDH1 enzyme, NADPH diaphorase/resazurin fluorescence; Potency, µM (series often up to 115 µM), for the others: top-dose activity change, negative = inhibition, usual class: inhibitors; 750 compounds, 9% hits;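 note: potency is the fitted concentration of half-maximal effect; 0% = full WT IDH1 enzyme control and full inhibition = no enzyme wells; nearly all actives have a fitted effect of over 55% in size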
IDH1 R132H conf: qHTS for Inhibitors of mutant isocitrate dehydrogenase 1 (IDH1): Confirmation of Cherrypicks. shares compounds with mIDH1 inhibitor. IDH1 R132H enzyme, NADPH diaphorase/resazurin fluorescence. Potency, µM (titrated, usually from 76.6 µM), for inactives: at the top dose activity change, negative = inhibition, actives largely listed as inhibitors. 750 compounds, 83% hits; note: potency is the fitted concentration of half-maximal effect; nearly all actives have a fitted effect of over 50% in size
Starred values were filed as active, the others as inactive; ? = inconclusive; · = no result given; [ ] = remark or other dose. Sampled rows, rich in hits. Any-hit rate of the full collection: about 1.1%. Calls come from the whole dose curve; as a rule, active = well fitted curve in the direction sought with a large enough effect; inconclusive = small, poorly fitted or top-dose-only effect, or another doubt; inactive = no such curve, though single readings can be large; an effect the other way counts as inactive or inconclusive.

SMILES | HTT aggregate | HTT cytoprotect | AT treatment | NPSR antag | mIDH1 inhibitor | IDH1 autofl | WT IDH1 inh | IDH1 R132H conf
O=C(NCc1ccco1)C(c1cccs1)N(C(=O)Cc1cccs1)c1ccccc1 (configuration not stated) | 5% | -8%[10 µM] | 5% | -17%[46.1 µM] | ? | -11 | 4% | ?
COc1ccc(NC(=O)N2CCc3nc(-c4ccc(OC)cc4C)c4c(c3C2)CO[C@@H](c2ccccc2)C4)cc1 | · | -9%[10 µM] | · | · | · | · | · | ·
COc1ccc(CN(CCC(c2ccccc2)c2ccc(OC(C)C)cc2)C(=O)CCl)cc1OC (configuration not stated) | ? | 10%[10 µM] | -4% | 10µM* | ? | -7 | -17% | 7.9µM*
CC(=O)Oc1ccc2c(=O)c(Oc3ccccc3[N+](=O)[O-])coc2c1 | 0% | 3%[10 µM] | -5% | -15% | ? | 4 | -13% | 28µM*
Cc1c(OC(C(=O)O)c2ccccc2)ccc2c(-c3ccccc3)cc(=O)oc12 (configuration not stated) | 0%[9.22 µM] | 11%[10 µM] | -6% | -16% | ? | 6 | -7% | 13µM*
CCN1CCN(C(c2cccnc2)c2c(NC(=O)c3ccco3)sc(C)c2C)CC1 (configuration not stated) | · | · | -2% | · | -3% | · | · | ·
O=C(OCC(=O)N1CCCCCC1)c1ccc(Cl)c(S(=O)(=O)N2CCCC2)c1 | 18% | -24% | -4% | -12% | -5% | · | · | ·
Cc1cc(C)c2nc(NNC(=O)c3cc(-c4cccs4)nc4ccccc34)sc2c1 | ? | · | 5% | 8% | 10% | · | · | ·
CCNc1ncc2nc(-c3ccccc3)c(=O)n(CCc3ccccc3)c2n1 | · | -12% | · | · | · | · | · | ·
C#C[C@@]1(O)CC[C@H]2[C@H]3CCC4=Cc5oncc5C[C@]4(C)[C@@H]3CC[C@@]21C | · | 20%[1.9 µM] | · | · | · | · | · | ·
CCC(=O)OC1C(N(C)C)CC(C)O[C@H]1O[C@H]1[C@H](C)[C@@H](O[C@H]2CC(OC)[C@@H](O)C(C)O2)[C@H](C)C(=O)O[C@@H](CC)[C@](C)(O)[C@@H](O)[C@H](C)C(=O)[C@@H](C)C[C@]1(C)O (some centres not stated) | 5% | 0% | · | · | · | · | · | ·
CCc1nnc(SCc2cc(C)ccc2C)c2cc3sc(C)cc3n12 | · | · | · | · | -11% | · | · | ·
CCCc1noc2c1C(c1cc(Br)ccc1F)C(C#N)=C(N)N2 (configuration not stated) | 39% | -56% | 7% | -21% | 52µM* | 0 | -1% | 40µM*
Cc1sc(NC(=O)c2ccco2)c(C(c2cccnc2)N2CCC(C)CC2)c1C (configuration not stated) | ? | -5% | 3% | 13µM* | ? | -5 | 1% | ?
COC(=O)C1=CC(C(=O)c2cccs2)=NN(c2ccc(OC)cc2)C1C(=O)OC (configuration not stated) | 19% | · | 0% | ? | ? | 2 | 1% | -4%
COc1ccc(N(C(=O)C2COc3ccccc3O2)C(C(=O)NC2CCCCC2)c2ccccc2)cc1OC (configuration not stated) | 13% | -1%[1.9 µM] | 3% | -19% | 5.2µM* | 4 | 4% | 2.8µM*
CCOC(=O)c1cc(-c2ccccc2)n(-c2cccc(C(=O)Nc3ccc(OC)cc3)c2)c1C | · | · | · | · | -6% | · | · | ·
O=S(=O)(/N=C(/Nc1ccc(Cl)c(S(=O)(=O)Nc2ccccc2Cl)c1)c1ccc(F)cc1)c1ccccc1 | ? | -4%[10 µM] | -4% | -52% | ? | -1 | 3% | ?
COCc1cc(C)nc(SCC(=O)Nc2cccc(C)c2C)c1C#N | 10% | -5%[10 µM] | 2% | ? | -4% | · | · | ·
COc1cccc(C(C(=O)NC2CCCCC2)N(C(=O)Cc2cccs2)c2ccc(-n3cnnn3)c(OC)c2)c1 (configuration not stated) | 8% | -68% | 3% | ? | ? | 1 | -4% | 8.9µM*
CCOC(=O)c1cc(-c2ccccc2)sc1NC(=O)c1ccc(OC)c(OC)c1 | ? | 14%[10 µM] | -5% | -17% | 3% | · | · | ·
CCCN(CCC)C(=O)CSc1nnc2cc(C)c3ccccc3n12 | · | · | · | · | 17% | · | · | ·
COc1ccc(-c2n[nH]c3c2C(c2ccc(OC)c(OC)c2)N(c2ccccc2)C3=O)cc1 (configuration not stated) | -2% | 9% | 2% | -20%[46.1 µM] | ? | 10 | 2% | 20µM*
COc1cccc(Cn2ncc3c4sc(B(O)O)cc4n(C)c3c2=O)c1 | · | · | -11% | · | · | · | · | ·
O=C(O)[C@@H]1[C@@H](C(=O)Nc2ncccn2)[C@@H]2C=C[C@@H]1O2 | · | 14%[10 µM] | · | · | · | · | · | ·
SMILES | HTT aggregate | HTT cytoprotect | AT treatment | NPSR antag | mIDH1 inhibitor | IDH1 autofl | WT IDH1 inh | IDH1 R132H conf
CN1CCN(c2ncc3nc(-c4cccc(C#N)c4)c(=O)n(Cc4ccc(F)cc4)c3n2)CC1 | · | -183% | · | · | · | · | · | ·
Cc1ccc(N2C(=O)c3[nH]nc(-c4ccc(Cl)cc4)c3C2c2ccc(F)cc2)cc1 (configuration not stated) | · | · | · | · | -20% | · | · | ·
CC(C)C[C@@H](CN1CCC[C@@H]1CN1C(=O)C(=O)NC[C@@H]1Cc1ccccc1)N1C[C@H](Cc2ccccc2)N(CC2CCCCCC2)C(=O)C1=O | · | · | · | · | 40µM* | 2 | 6% | 20µM*
CCC(C)Sc1ccc([C@@H]2[C@@H]3C(=O)N(CC)C(=O)[C@@H]3[C@]3(C(=O)OC)CCCCN23)cc1OC (some centres not stated) | · | · | 6% | · | -32% | · | · | ·
OCC1OC([S-])[C@H](O)C(O)C1O.[Au+] (some centres not stated) | 17% | 2% | · | · | · | · | · | ·
CCN(CC)C(=O)c1sc2c(c1C)c(=O)n(Cc1ccccc1)c(=O)n2Cc1ccc(Cl)cc1 | · | · | · | · | 11% | · | · | ·
